Laboratory results taken from PubChem BioAssay (NCI).
Compounds without any hit were thinned out: in the full panel of roughly 83,000, 20% have a hit.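 Cells were grown in 96-well plates and exposed to the test compound at a single concentration for 48 hours; results are reported as percent growth, with values below 10 considered active.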 Active and inactive are the calls of the source.

How the values were obtained:
Assay in all cases: NCI-60 one-dose screen, 48 h (100 = growth as untreated, 0 = no growth, -100 = all killed)
Conditions in all cases: 10 µM unless noted
[1] = test system: HCT-15 colon
[2] = test system: HT29 colon
[3] = test system: SNB-75 CNS
[4] = test system: SNB-19 CNS
[5] = test system: U251 CNS
[6] = test system: SK-MEL-5 melanoma
[7] = test system: UACC-62 melanoma
[8] = test system: LOX IMVI melanoma
[9] = test system: SK-MEL-28 melanoma
[10] = test system: SK-MEL-2 melanoma
[11] = test system: EKVX NSCLC
[12] = test system: SN12C renal
[13] = test system: UO-31 renal
[14] = test system: TK-10 renal
[15] = test system: ACHN renal
[16] = test system: CAKI-1 renal
[17] = test system: A498 renal
[18] = test system: CCRF-CEM leukemia
[19] = test system: MOLT-4 leukemia

Measured: growth

C#CCOc1ccc2ncnc(N3CCN(C(=O)CCl)CC3)c2c1
inactive: [1] 58.8% [8.25 µM] | [2] 71.7% [8.25 µM] | [3] 101% [8.25 µM] | [4] 95.9% [8.25 µM] | [5] 91.2% [8.25 µM] | [6] 57.7% [8.25 µM] | [7] 68.2% [8.25 µM] | [8] 47.4% [8.25 µM] | [9] 98.4% [8.25 µM] | [10] 87.6% [8.25 µM] | [11] 96.7% [8.25 µM] | [12] 40.7% [8.25 µM] | [13] 75.5% [8.25 µM] | [14] 99.1% [8.25 µM] | [16] 109% [8.25 µM] | [17] 110% [8.25 µM] | [18] 10.7% [8.25 µM] | [19] 67.1% [8.25 µM]
active: [15] -54.7% [8.25 µM]

O=c1c(F)cn(Cc2ccccc2CCl)c(=O)n1Cc1ccccc1CCl
active: [1] -57.6% | [2] -83.7% | [3] -5.72% | [4] -23% | [5] -71.6% | [6] -100% | [7] -82.6% | [8] -81.7% | [9] -65% | [10] 4.2% | [11] -4.31% | [12] -26.5% | [13] -80.4% | [14] -30.8% | [15] -81.8% | [16] -84.5% | [18] -42.9% | [19] -40.3%
inactive: [17] 76.3%

COc1ccc(-c2cc(Nc3ccnc(N4CCOCC4)n3)on2)cc1
inactive: [1] 20.3% | [4] 39% | [5] 23.2% | [6] 19.7% | [7] 60.5% | [8] 51.9% | [9] 69.3% | [10] 42% | [11] 50.9% | [12] 47.2% | [13] 51.9% | [14] 69.1% | [15] 44.9% | [16] 51.8% | [18] 17.2% | [19] 21.2%
active: [2] 9.4% | [3] -3.66% | [17] -0.776%

COc1ccc(S(=O)(=O)N2CCN(C)CC2)cc1NC(=O)c1[nH]c(C)c2c1CCCCC2=O
inactive: [1] 62.4% | [2] 28.9% | [3] 17.4% | [4] 66.5% | [5] 68% | [6] 43.7% | [7] 25.6% | [8] 29.6% | [9] 72% | [10] 79.6% | [11] 58.4% | [12] 60.4% | [13] 37% | [14] 33.4% | [15] 58.6% | [16] 21.2% | [17] 60.9% | [18] 75.5% | [19] 81.4%

COc1ccc2[nH]cc(-c3noc(C(=O)c4cn(C)c5ccc(F)cc45)n3)c2c1
inactive: [1] 94.4% | [2] 109% | [3] 74.6% | [4] 96% | [5] 101% | [6] 92.5% | [7] 88.2% | [8] 93.2% | [9] 105% | [10] 94.7% | [11] 76.9% | [12] 93% | [13] 67.9% | [14] 113% | [15] 88.4% | [16] 81.5% | [17] 95.8% | [18] 99.2% | [19] 95.4%

Cn1cc(-c2nonc2-c2cn(C)c3ccc(F)cc23)c2ccccc21
inactive: [1] 18.8% | [4] 31.6% | [5] 23.5% | [6] 24.1% | [7] 30.4% | [8] 34.8% | [9] 63.3% | [10] 30.6% | [11] 47.6% | [12] 33.8% | [13] 26.9% | [14] 60.6% | [15] 38.7% | [16] 26.2% | [18] 14.9% | [19] 15.9%
active: [2] 6.32% | [3] -17.9% | [17] -2.88%

C(=C\c1nccc2c1[nH]c1ccccc12)/c1ccccc1
active: [2] 1.31% | [3] -20.1% | [6] 2.59% | [16] -8.56%
inactive: [1] 18.7% | [4] 35% | [5] 15.1% | [7] 39.3% | [8] 25.5% | [9] 49.6% | [10] 37.4% | [11] 38.3% | [12] 46.2% | [13] 13.2% | [14] 34% | [15] 35.6% | [17] 40.4% | [19] 49.1%

COc1ccc(NC2=C(Sc3nc(C)cc(C)n3)C(=O)N(Cc3ccccc3)C2=O)cc1Cl
inactive: [1] 73.8% [30 µM] | [2] 60.1% [30 µM] | [3] 84.4% [30 µM] | [4] 95.4% [30 µM] | [5] 86.9% [30 µM] | [6] 57.9% [30 µM] | [7] 71.5% [30 µM] | [8] 93.2% [30 µM] | [9] 103% [30 µM] | [10] 96.5% [30 µM] | [11] 84.5% [30 µM] | [12] 91.8% [30 µM] | [13] 84.2% [30 µM] | [14] 111% [30 µM] | [15] 103% [30 µM] | [16] 95.7% [30 µM] | [17] 80.4% [30 µM] | [18] 54.6% [30 µM] | [19] 45% [30 µM]

CCOC(=O)c1c(CN2CCN(C)CC2)nc2ccc(Cl)cc2c1-c1ccccc1
inactive: [1] 62.9% | [2] 18% | [3] 58.6% | [4] 86.8% | [5] 64.4% | [6] 18.3% | [7] 86.3% | [8] 54.4% | [10] 80% | [11] 66.4% | [12] 92.8% | [13] 47.3% | [14] 82.6% | [15] 91.7% | [16] 52.8% | [17] 90.7% | [18] 37.7% | [19] 32.5%
active: [9] -22.6%

O=C1Nc2ccc(Br)cc2C12Oc1ccccc1C1CC(c3ccc(F)cc3)=NN12 (centres undefined)
inactive: [1] 79.9% | [2] 93.7% | [3] 86% | [4] 90.6% | [5] 90.9% | [6] 93.3% | [7] 84.6% | [8] 91.9% | [9] 105% | [10] 98.1% | [11] 85.5% | [12] 93.3% | [13] 65.6% | [14] 121% | [15] 91% | [16] 78.7% | [17] 102% | [18] 91% | [19] 74.8%

O=C(CN1C(=O)/C(=C/c2ccc(Cl)cc2)SC1=S)NCCCN1CCOCC1
inactive: [1] 93.1% | [2] 114% | [3] 92.8% | [4] 97.9% | [5] 98.4% | [6] 95.7% | [7] 97% | [8] 90.5% | [9] 101% | [10] 111% | [11] 90.7% | [12] 94.7% | [13] 83.2% | [14] 117% | [15] 94.6% | [16] 89.4% | [17] 104% | [18] 105% | [19] 102%

Nc1ccc(-c2cc3c(NCc4ccccc4)ncnc3s2)cc1
inactive: [1] 82.2% | [2] 103% | [3] 89.2% | [4] 73.6% | [5] 82.4% | [6] 55.7% | [7] 71.8% | [8] 84.2% | [9] 92.3% | [10] 85.1% | [11] 57.9% | [12] 72.6% | [13] 58.5% | [14] 50.2% | [15] 52.7% | [16] 63.1% | [17] 52.6% | [18] 81.9% | [19] 83.7%

COc1cccc(/C=C2\SC(=Nc3ccc(NC(C)=O)cc3)NC2=O)c1OC
inactive: [1] 96.5% | [2] 116% | [3] 67.5% | [4] 97.7% | [5] 93.1% | [6] 96.2% | [7] 98% | [8] 95.7% | [9] 101% | [10] 110% | [11] 103% | [12] 94.6% | [13] 60.8% | [14] 97.7% | [15] 82.5% | [16] 67.9% | [17] 58.7% | [18] 97.1% | [19] 99.2%

NC(=O)c1cc(Br)ccc1NC(=O)/C=C/c1ccccc1
active: [3] -7.05% | [18] 9.57%
inactive: [1] 30.9% | [2] 13.9% | [4] 47.2% | [5] 28.7% | [6] 12.2% | [7] 43% | [8] 52.1% | [9] 42.2% | [10] 47.7% | [11] 46.4% | [12] 48.3% | [13] 37.7% | [14] 98.7% | [15] 64.4% | [16] 53.2% | [17] 59.7% | [19] 36.8%

O=C1c2cccc3cccc(c23)C(=O)N1CCCCN1CCN(CCCCOc2ccc(-c3nc4ccc(N5CCOCC5)cc4[nH]3)cc2)CC1
inactive: [1] 87.8% | [2] 83.3% | [3] 84.8% | [4] 89.4% | [5] 74.6% | [6] 89.2% | [7] 92.8% | [8] 93.7% | [9] 81.5% | [10] 90.4% | [11] 91.7% | [12] 94.7% | [13] 32.8% | [14] 114% | [15] 104% | [16] 79.8% | [17] 111% | [18] 30.8% | [19] 52.3%
